PubChem BioAssay AID488969 (Vanderbilt High Throughput Screening Facility, 2010)
In all, about 110,000 compounds were measured (“z-score”: median about -0.1, highest 2% from about 2 on). The entries come from a sample that favours the highest values as a whole. Calls of active or inactive are those of the source.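 Rule for the calls: active = z-score in the third read window above 3 or below -3; inactive = the rest.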

biological target: Metabotropic glutamate receptor 8 (Rattus norvegicus) (UniProt P70579); experiment: rat mGluR8 modulators via GIRK flux, primary screen, cell-based, thallium flux, HTS (AID 488969); conditions: HEK293 rat mGluR8, GIRK (G protein-gated inwardly rectifying potassium channel) thallium flux, FluoZin2; at 10 µM; stronger effect = higher value; submaximal glutamate (EC20) added with thallium
Sequence (P70579 whole entry, looked up): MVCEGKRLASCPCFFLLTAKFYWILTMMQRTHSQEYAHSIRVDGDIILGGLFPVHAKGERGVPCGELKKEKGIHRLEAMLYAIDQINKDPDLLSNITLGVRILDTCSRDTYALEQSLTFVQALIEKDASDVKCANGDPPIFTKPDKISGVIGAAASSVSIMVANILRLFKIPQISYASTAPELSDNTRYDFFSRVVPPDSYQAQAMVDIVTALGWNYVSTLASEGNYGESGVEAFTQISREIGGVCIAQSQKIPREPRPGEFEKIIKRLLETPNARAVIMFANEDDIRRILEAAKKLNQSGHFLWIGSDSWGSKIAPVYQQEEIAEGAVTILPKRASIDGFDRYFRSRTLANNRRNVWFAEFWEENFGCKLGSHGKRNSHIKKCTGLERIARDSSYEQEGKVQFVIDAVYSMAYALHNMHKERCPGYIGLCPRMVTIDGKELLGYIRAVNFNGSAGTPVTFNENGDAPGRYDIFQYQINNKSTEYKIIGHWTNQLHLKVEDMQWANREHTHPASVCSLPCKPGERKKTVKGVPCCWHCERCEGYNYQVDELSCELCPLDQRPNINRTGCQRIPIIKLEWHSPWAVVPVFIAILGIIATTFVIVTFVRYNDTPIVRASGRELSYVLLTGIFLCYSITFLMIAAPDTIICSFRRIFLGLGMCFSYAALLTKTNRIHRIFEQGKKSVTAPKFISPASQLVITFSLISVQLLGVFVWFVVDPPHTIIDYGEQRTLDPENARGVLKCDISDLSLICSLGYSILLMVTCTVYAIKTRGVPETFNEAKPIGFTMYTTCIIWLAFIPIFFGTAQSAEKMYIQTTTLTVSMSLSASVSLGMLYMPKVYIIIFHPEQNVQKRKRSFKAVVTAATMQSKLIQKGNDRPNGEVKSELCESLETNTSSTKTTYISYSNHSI

SMILES	z-score
COc1ccc(C2c3ccc4ccccc4c3Oc3ncn(CCN4CCOCC4)c(=N)c32)cc1 (stereo not given)	4.1 (active)
CC(=O)N(C)c1nnc(-c2ccccn2)s1	-0.0164
CCOC(=O)CCCCC(=O)c1[nH]c(=O)[nH]c1CSCCO	0.565
Cc1ccc(NS(=O)(=O)c2cccc(C(=O)N/N=C/c3c(C)nn(-c4ccccc4)c3N3CCCC3)c2)c(C)c1	-0.38
Cc1cc(N=Cc2cc(Br)ccc2O)no1	-1.2
CCOC(=O)N1CCC(N2C(=O)c3ccccc3C2Nc2ccc(C)cc2)CC1 (stereo not given)	-0.488
CC(=O)NC12CC3CC(CC(CC(=O)O)(C3)C1)C2	0.634
Cc1ccc(C2(C)NC(=O)N(CC(=O)Nc3c(C)n(C)n(-c4ccccc4)c3=O)C2=O)cc1 (stereo not given)	-0.208
CC1(C)Cc2nc3sc4c(SCC(=O)NCc5ccccc5)ncnc4c3cc2CO1	2.31
CC1CCc2c(sc(NS(=O)(=O)c3ccccc3)c2C(=O)OC(C)C)C1 (stereo not given)	8.13 (active)
Cc1nn(C)cc1CNC(=O)Nc1ccc(Cl)c(Cl)c1	2.06
O=C(O)CCn1c(SCc2ccccc2)nc2ccccc21	-0.0963
Cc1cccc(C(=O)Nc2nc(C)c(C(=O)Nc3ccc4c(c3)CCC4)s2)c1	-0.0981
COCCN=c1scc(-c2cc(OC)ccc2OC)n1/N=C/c1c[nH]c2ccccc12	-0.343
COC(=O)c1c(NS(=O)(=O)c2ccc3ccccc3c2)sc2c1CCCC2	0.384
CCn1c(N2CCN(C(=S)NCC(C)C)CC2)nc2ccccc21	-0.148
O=C(Nc1ccc(C(=O)N2CCCCC2)cc1)c1ccc(Br)cc1	1.09
COc1ccc(OCCCN2CCCC(C)C2)cc1 (stereo not given)	0.314
O=C(Nc1ccc(F)cc1)NC1CCCCC1	0.532
CS(=O)(=O)Nc1ccc(C(=O)NC2CCCC2)cc1	-0.00695
CC1CCN(CC(O)COC2CCC(C(C)(C)C)CC2)CC1 (stereo not given)	4.18 (active)
Clc1cccc2sc(N3CCOCC3)nc12	0.0232
COc1cc(C(=O)Nc2ccc(S(=O)(=O)NC(C)(C)C)cc2)cc(OC)c1OC	-0.258

SMILES	z-score
CCC(=O)NCC(=O)OCC(=O)c1ccccc1	-0.0257
CCSc1nnc(NC(=O)C(CC)(C(F)(F)F)C(F)(F)F)s1	-0.322
COC(=O)C1CCCN1S(=O)(=O)c1ccc2ccccc2c1 (stereo not given)	2.41
CCOC(=O)Cc1csc(NC(=S)NC(=O)c2ccccc2Br)n1	7.57 (active)
Clc1ccc2c(c1)-c1nnc(Br)n1-c1ccccc1S2	-4.38 (active)
CN1CCC/C1=C/C=C1\SC(=S)NC1=O	2.4
COC(=O)c1ccccc1NC(=S)NC(=O)COc1ccccc1	7.01 (active)
CSc1nc(C)cc(OCC(=O)N2CCOCC2)n1	0.387
CCNC(=S)N/N=C1\CCCCc2ccccc21	1.57
O=C(NNC(=S)NC(=O)c1ccccc1[N+](=O)[O-])c1ccccc1Cl	-0.333
COc1ccc(-n2c(=S)[nH]c3sc4c(c3c2=O)CCc2ccccc2-4)cc1	0.114
COc1cc(C(=O)NCC(=O)N/N=C/c2cccs2)cc(OC)c1OC	-0.174
Cc1cc(C)nc(Sc2ncnc3sc4c(c23)CCC4)n1	5.12 (active)
COc1ccc2nc(C(F)(F)C(F)(F)F)c(C#N)c(N)c2c1	-0.334
C/C(=N/Nc1ccc(F)cc1)c1ccc(Cl)s1	0.13
CC(C)COc1ccc(Cc2cnc(N)nc2N)cc1	7.02 (active)
CCC(CC)NC(=O)COC(=O)c1ccc(OCc2ccc(C(C)=O)cc2OC)c(OC)c1	-0.23
O=C(NNc1nc2ccccc2s1)c1ccc(F)cc1	0.186
Cc1ccc(NC(=O)COC(=O)c2ccc3c(c2)OCO3)cc1S(=O)(=O)N1CCCCC1	-0.401
O=C(Nc1ccc(F)cc1)c1ccccc1	-0.000317
Clc1ccc(C2=C3CCCCn4c(-c5ccccc5)c[n+](c43)C2)cc1	0.498
O=C(Nc1nc(-c2ccccn2)cs1)C1CC1	0.0299
O=C(COc1ccc(F)cc1Br)N1CCc2ccccc21	-0.0164

SMILES	z-score
CCOc1ccc(-c2nnc(-c3cccnc3)o2)cc1OCC	0.0661
N=c1c2c(ncn1Cc1ccco1)Oc1c(ccc3ccccc13)C2c1ccccc1 (stereo not given)	0.538
COc1ccc(C/C(C)=N/NC(=S)Nc2ccccc2)cc1	5.19 (active)
COC(=O)c1c(NS(C)(=O)=O)sc2c1CCCC2	0.0189
O=C1/C(=C/c2ccc(N3CCCC3)cc2)NC(=S)N1C1CC1	2.85
O=C1CCCC(=O)C1=C1SCCCS1	-0.18
O=C(Nc1ccccc1)N1CCCc2ccccc21	-0.0768
CCOc1ccc(C(=O)NCCc2ccccc2)cc1	0.0133
COC(=O)c1c(NC(=O)CN2CCN(S(=O)(=O)c3ccccc3)CC2)sc2c1CCC(C)C2 (stereo not given)	-0.486
COC(=O)C1=C(C)NC(C)=C(C(=O)OC)C1c1ccc(OC(=O)c2ccco2)cc1	-0.519
COc1ccc(OC)c(NC(=O)C2CCCCC2)c1	-0.385
Cc1cccc(C(=O)CC(=O)c2cc(Cl)ccc2O)c1	4.14 (active)
COc1ccc(-c2nnc(SCC(=O)N3CCCC3)o2)cc1OC	0.322
Nc1c(S(=O)(=O)c2cccs2)c2nc3ccccc3nc2n1Cc1ccc2c(c1)OCO2	-0.174
S=C(NCCc1ccccc1)N/N=C/c1c(Cl)cccc1Cl	0.353
CC(C)(C)NC(=O)CSc1nccn1Cc1ccccc1	0.488
O=C(Oc1ccc(N2C(=O)CCC2=O)cc1)c1ccco1	-0.374
CC(CN1CCOCC1)OC(=O)C(C)(c1ccccc1)c1ccccc1 (stereo not given)	0.383
COc1cc(CNC2CCCC2)cc(Cl)c1OCc1ccccc1Cl	0.0424
CCCCn1nnc(NC(=S)NC(=O)c2cccs2)n1	0.0688
O=C(/C=C/c1ccccc1)NC(NC(=S)Nc1cccc(Cl)c1)C(Cl)(Cl)Cl (stereo not given)	1.36
Cc1ccc(OCc2nc(-c3ccc(-n4cccc4)cc3)no2)cc1C	-0.0508
COC(=O)c1sc2nc(SCc3ccccc3C#N)n(N)c(=O)c2c1C	0.247

SMILES	z-score
CCOC(CNC(=O)CCc1c(C)nc2nc(C)nn2c1C)OCC	-0.308
O=c1c2c(nc3c(-c4cccc5ccccc45)c[nH]n13)CCC2	-0.52
CC(=O)Nc1ccc(S(=O)(=O)NNC(=O)c2ccc(C)cc2)cc1	-0.161
COc1c2occc2c(OC)c2c(=O)cc(C(F)(F)F)oc12	2.92
CCOC(=O)CSc1nnc(CNc2cccc(Cl)c2)n1-c1ccccc1	2.85
Cc1ccc(Nc2nc(N)c([N+](=O)[O-])c(N3CCCC(C)C3)n2)cc1C (stereo not given)	2.26
C/C(=N/NC(=O)c1ccoc1C)C12CC3CC(CC(C3)C1)C2	0.37
Cc1ccsc1/C=N/n1c(-c2ccccn2)n[nH]c1=S	-0.121
O=C(Nc1ccccc1Br)C1CCC(=O)N1Cc1ccccc1Cl (stereo not given)	0.19
CCCNC(=O)CCC(=O)Nc1ncc(-c2ccc(C)cc2)n1C	-0.382
C=CCn1c(=S)[nH]c2nc3c(cc2c1=O)CCCC3	4.15 (active)
CCN(c1ccc(NC(=O)COC(=O)CCC(=O)c2ccc(F)cc2)cc1)C(C)C	-0.471
CC1(C)CC(=O)c2cc(C(=O)NCc3ccco3)c(=O)n(-c3ccc(Cl)cc3)c2C1	-0.635
Cc1noc(C)c1C(=O)N1CCN(C(=O)c2sc3cc(Cl)ccc3c2Cl)CC1	-0.676
O=c1c2[nH]c3ccccc3c2ncn1C1CCCCC1	0.256
CCC(=O)Nc1cccc(NC(=S)NC(=O)c2ccc(Cl)cc2Cl)c1	0.0528
COc1ccc(C(=O)N(Cc2ccccc2)Cc2cc3cc4c(cc3[nH]c2=O)OCCO4)cc1	0.201
CCOC(=O)c1ccc(NC(=O)Nc2ccc(OC)c(OC)c2)cc1	6.79 (active)
Cc1cc(S(=O)(=O)n2cnc3cc([N+](=O)[O-])ccc32)ccc1Cl	-0.268
CC(C)C(=O)Nc1cccc(NC(=O)c2ccc(Cl)cc2Cl)c1	-0.304
COc1cccc(C2=NOC(C(=O)Nc3cccc(C(C)=O)c3)C2)c1OC (stereo not given)	0.301
COc1cccc(OC)c1OCCCCCc1c(C)n[nH]c1C	-0.231
O=C1C2C3C=CC(C3)C2C(=O)N1Cc1ccc(CN2C(=O)C3C4C=CC(C4)C3C2=O)cc1 (stereo not given)	-0.294

SMILES	z-score
Oc1cccc(NC(=S)Nc2cccnc2)c1	-0.756
CCOC(=O)CSC1=C(C#N)C(=O)NC(c2ccc(OC)cc2)S1 (stereo not given)	0.083
O=C(c1ccco1)N1CCN(C(=O)C2CCN(S(=O)(=O)c3cccc4nsnc34)CC2)CC1	0.0379
O=C1c2cccc3cc(Br)cc(c23)C(=O)N1Nc1ccc(Br)cc1	-0.252
CCCCn1c(O)c(N=NC(=O)Cn2c(C(F)(F)F)nc3ccccc32)c2ccccc21	0.194
CCOc1ccc(-n2c(=S)sc3c(=O)[nH]c(SCC(=O)NC(C)CC)nc32)cc1 (stereo not given)	-0.859
COc1cccc(C(=O)OCc2ccccc2C#N)c1O	-0.163
Cc1ccc(C)c(-n2[nH]c3c4c(ccc3c2=O)C(=O)c2ccccc2C4=O)c1	0.0628
Cn1cccc1/C=N/n1c(-c2ccc(Cl)cc2Cl)n[nH]c1=S	2.46
COc1nc(-c2ccccc2)ccc1-c1noc(-c2ccccc2)n1	0.293
Cc1cccc(OCC(=O)NC(=S)N2CCCc3ccccc32)c1	7.99 (active)
CCN(CC)S(=O)(=O)c1cc(C(=O)OCC(=O)NC2CCCc3ccccc32)ccc1C (stereo not given)	-0.154
Cn1c(=O)c2c(nc(NCc3ccc4c(c3)OCO4)n2Cc2ccccc2)n(C)c1=O	-1.09
CC1(C)CC(=O)N(CC(=O)O)c2ccccc2S1(=O)=O	-0.22
CCC(=O)NC(=S)NNC(=O)c1ccc(OC)cc1	-0.0696
O=C(C1CCC(=O)N1Cc1ccccc1Cl)N1CCN(c2cccc(Cl)c2)CC1 (stereo not given)	-0.174
CC(Oc1cccc(Cl)c1)C(=O)Nc1ccc([N+](=O)[O-])cn1 (stereo not given)	-0.576
COc1ccc(-n2nnc3c(SCC(=O)Nc4ccc5c(c4)OCCO5)ncnc32)cc1	0.658
CC(C)(C)c1nnc(N/N=C/c2ccc(Br)cc2)n(N)c1=O	0.0626
CCCCn1c(S(=O)(=O)O)nc2ccccc21	-0.0451
CCc1ccc(C(=O)N2CCCC2)s1	0.0133
c1cncc(-c2nnc(-c3ccco3)o2)c1	-0.101
CC1CCCCN1CCn1c(=S)[nH]c2ncccc2c1=O (stereo not given)	1.22
